Data reported in PubChem BioAssay (NCATS).
Values without a mark were called inactive. The call rests on the fitted dose curve; in most records, active means well fitted curve in the direction sought with a large enough effect; inactive means no such curve, though single readings can be large or run the other way.

molecular target: Alpha-galactosidase (Coffea arabica) (UniProt Q42656); experiment: Counterscreen for Glucocerebrosidase Inhibitors: qHTS Assay for Coffee Bean alpha-Galactosidase at pH 5.9 (AID 998); conditions: coffee bean alpha-galactosidase enzyme assay; series mostly up to 76.9 µM; activity, negative = inhibition: at the top concentration;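 further: plate controls were uninhibited enzyme for no effect and no-enzyme basal signal for full effect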
Procedure, shortened: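 Fluorogenic 4-MU substrate hydrolysis, 80 uM substrate and 2 nM coffee bean alpha-galactosidase, pH 5.9 citrate buffer, 20 min at room temperature, then NaOH/glycine stop. Titration 0.7 nM–77 uM, normalized to no-enzyme and enzyme controls, AC50 via Hill equation.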

Sequence of Alpha-galactosidase (Coffea arabica) (Q42656 whole entry, looked up): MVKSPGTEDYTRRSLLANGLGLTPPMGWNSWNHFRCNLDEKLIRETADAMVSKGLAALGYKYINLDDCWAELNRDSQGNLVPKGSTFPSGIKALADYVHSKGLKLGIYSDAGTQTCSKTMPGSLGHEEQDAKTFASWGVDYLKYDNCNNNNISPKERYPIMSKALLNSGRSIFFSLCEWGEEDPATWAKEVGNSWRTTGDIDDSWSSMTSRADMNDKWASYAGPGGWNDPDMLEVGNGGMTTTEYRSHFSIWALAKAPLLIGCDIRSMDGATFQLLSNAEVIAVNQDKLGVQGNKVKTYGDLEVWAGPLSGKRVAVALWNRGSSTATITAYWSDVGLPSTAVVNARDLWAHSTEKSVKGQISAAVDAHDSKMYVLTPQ

Compound | activity, negative = inhibition [%]
NCCc1cnc[nH]1 | 1.69
O=C1NCN(c2ccccc2)C12CCN(CCCC(c1ccc(F)cc1)c1ccc(F)cc1)CC2 | -10.9
COc1ccc(CN(CCN(C)C)c2ccccn2)cc1 | -0.235
CCCCNc1ccc(C(=O)OCCN(C)C)cc1 | -0.178
CN(C)CCOC(c1ccccc1)c1ccccc1 | -1.34
C[C@]12CCC(=O)C=C1CC[C@@H]1[C@@H]2CC[C@@]2(C)[C@H]1CC[C@]2(O)C(=O)CO | -1.66
CCCOc1ccccc1-c1nc2n[nH]nc2c(=O)[nH]1 | 0.735
Cc1cc(C(C)(C)C)c(O)c(C)c1CC1=NCCN1 | 0.333
C(=C\c1ccccc1)/CN1CCN(C(c2ccccc2)c2ccccc2)CC1 | -1.5
NCCc1ccc(O)c(O)c1 | -1.51
CCOC(=O)C(C)(C)Oc1ccc(Cl)cc1 | 1.12
CC1=C(CC(=O)O)c2cc(F)ccc2/C1=C\c1ccc(S(C)=O)cc1 (centres undefined) | -1.97
CCC(=O)c1ccc2c(c1)N(CCCN(C)C)c1ccccc1S2 | 0.507
C[C@]12CCC(=O)C=C1CC[C@@H]1[C@@H]2[C@@H](O)C[C@@]2(C)[C@H]1CC[C@]2(O)C(=O)CO | 1.34
Oc1cc(O)c2c(c1)O[C@H](c1ccc(O)c(O)c1)[C@H](O)C2 | 0.413
C[N+](C)(C)CCCCCCCCCC[N+](C)(C)C | 1.38
Cn1cnc2c1c(=O)[nH]c(=O)n2C | 0.336
COc1cc2c(cc1OC)-c1cc(=Nc3c(C)cc(C)cc3C)n(C)c(=O)n1CC2 | -2.51
CCc1cccc(N(C)C(N)=Nc2cccc3ccccc23)c1 | -7.83
COc1ccc2c(c1)c(CC(=O)O)c(C)n2C(=O)c1ccc(Cl)cc1 | -0.298
O=C(O)CN(CCOCCOCCN(CC(=O)O)CC(=O)O)CC(=O)O | 0.419
c1cnc(N2CCN(Cc3ccc4c(c3)OCO4)CC2)nc1 | -2.81
CN1CCC(=C2c3ccccc3CC(=O)c3sccc32)CC1 | -1.13
CCCn1cnc2c1c(=O)n(CCCCC(C)=O)c(=O)n2C | -4.55
O=C1N(c2ccccc2)c2ccccc2C1(Cc1ccncc1)Cc1ccncc1 | -6.28
Nc1ccn([C@H]2CC[C@@H](CO)O2)c(=O)n1 | 3.02
Cc1ccc(N(CC2=NCCN2)c2cccc(O)c2)cc1 | -0.373
C[n+]1cc2c3c(ccc2c2ccc4cc5c(cc4c21)OCO5)OCO3 | -1.87
O=C(Nc1ccc([N+](=O)[O-])cc1Cl)c1cc(Cl)ccc1O | -5.26
